Experimental data published in PubChem BioAssay (NCATS).
Results filed as inconclusive are left out. The source made the active and inactive calls. Unless noted, the call rests on the fitted dose curve.

Legend:
[1] = Primary qHTS for inhibitors of SARS-S pseudo-typed particle cell entry (AID 1479145); settings: outcome: dose series up to 57.1 µM unless noted; further: nearly all actives have a fitted effect of over 45% in size; on activity change, negative = inhibition: on the % scale 0 is the no-effect control and ±100 the full control effect
[2] = Primary qHTS for Huh7 cytotoxicity: counterscreen for inhibitors of MERS-S pseudotyped particle cell entry (AID 1479147); settings: outcome: dose series up to 57.1 µM unless noted
[3] = Primary qHTS for inhibitors of MERS-S pseudo-typed particle cell entry (AID 1479149); settings: outcome: dose series up to 57.1 µM unless noted; further: nearly all actives have a fitted effect of over 60% in size; on activity change, negative = inhibition: on the % scale 0 is the no-effect control and ±100 the full control effect
[4] = Primary qHTS for Vero E6 cytotoxicity: counterscreen for inhibitors of SARS-S pseudo-typed particle cell entry (AID 1479150); settings: outcome: dose series up to 57.1 µM unless noted
[5] = Cytotoxicity counterscreen for inhibitors of SARS-CoV-2 cell entry (AID 1645845); settings: outcome: dose series up to 57.1 µM unless noted; further: nearly all actives have a fitted effect of over 50% in size
Summary of the method: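 Counterscreen run in the same HEK293-ACE2 line as the pseudotyped-particle entry assay, without particles. Viability after 48 h at 37 C was read as ATP luminescence, scaled between cell-containing and cell-free wells.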

[6] = KB-8-5-11 P-gp reporter qHTS against the NCATS DSHEA and TCM libraries (AID 1919977; active means well fitted curve in the direction sought with a large enough effect; an effect the other way counts as inactive or inconclusive; further: 0% is about no effect)
Summary of the method: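 CellTiter-Glo luminescence measured viability after ~72 h exposure (37C, 5% CO2) of KB-8-5-11 cervical adenocarcinoma cells overexpressing P-gp. Colchicine was omitted during assay. Substances were tested as titrations.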

[7] = Primary qHTS to identify inhibitors of SARS-CoV-2 cell entry (AID 1645846); settings: SARS-CoV-2 pseudovirus cell entry assay, luminescence; activity change, negative = inhibition: at 57.1 µM (top of the series) unless noted; further: nearly all actives have a fitted effect of over 45% in size
Summary of the method: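 Entry measured by luciferase signal 48 h after adding SARS-CoV-2-S pseudotyped MLV particles to HEK293-ACE2 cells preincubated 1 h with compounds. Normalisation: bald particles and spike particles.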

[8] = biological target: Peroxisome proliferator-activated receptor delta (Homo sapiens) (UniProt Q03181); experiment: qHTS assay for small molecule agonists of peroxisome proliferator-activated receptor delta signaling (AID 588534);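 further: 0% = DMSO basal wells and 100% = positive control agonist at 10 µM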
Peroxisome proliferator-activated receptor delta (Homo sapiens), sequence (Q03181 whole entry, looked up): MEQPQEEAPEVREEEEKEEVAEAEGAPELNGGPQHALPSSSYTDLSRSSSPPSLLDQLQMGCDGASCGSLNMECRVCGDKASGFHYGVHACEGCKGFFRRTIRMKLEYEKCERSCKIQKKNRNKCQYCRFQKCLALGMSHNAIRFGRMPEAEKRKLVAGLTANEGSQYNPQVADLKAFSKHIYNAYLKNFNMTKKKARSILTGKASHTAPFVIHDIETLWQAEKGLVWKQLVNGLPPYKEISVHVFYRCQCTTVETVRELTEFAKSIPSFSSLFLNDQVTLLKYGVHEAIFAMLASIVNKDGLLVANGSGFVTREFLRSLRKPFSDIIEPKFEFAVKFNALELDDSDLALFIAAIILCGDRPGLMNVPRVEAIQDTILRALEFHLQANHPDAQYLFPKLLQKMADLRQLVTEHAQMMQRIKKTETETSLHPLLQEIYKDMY
Summary of the method: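 Titration series tested in agonist mode on beta-lactamase reporter cells; 18 hrs at 37 C after a 5 hr pre-incubation. Readout: CCF4 fluorescence, 2 hrs RT. Hill equation gives EC50 and maximal response.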

[9] = biological target: Glutathione peroxidase 1 (Homo sapiens) (UniProt P07203); experiment: Primary qHTS Assay for Inhibitors of Recombinant Selenoprotein Glutathione Peroxidase 1 (GPX1) (AID 1845191; active means well fitted curve in the direction sought with a large enough effect; an effect the other way counts as inactive or inconclusive; further: on the % scale 0 is the no-effect control and ±100 the full control effect; nearly all actives have a fitted effect of over 65% in size)
Glutathione peroxidase 1 (Homo sapiens), sequence (P07203 whole entry, looked up): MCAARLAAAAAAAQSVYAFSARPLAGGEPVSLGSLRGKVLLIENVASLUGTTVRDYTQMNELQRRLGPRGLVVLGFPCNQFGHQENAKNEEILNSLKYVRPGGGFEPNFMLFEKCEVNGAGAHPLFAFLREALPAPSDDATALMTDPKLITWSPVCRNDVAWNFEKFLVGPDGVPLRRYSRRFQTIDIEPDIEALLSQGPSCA
Summary of the method: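 GR-coupled readout: NADPH consumption tracked by fluorescence, ex 340/em 450 nm, at t=0 and after 15 min at RT. Final mix 10 nM GPX1, 1 mM GSH, 0.5 mM CHP, 0.5 mM NADPH, 100 nM GR, 0.01% BSA, following 30 min enzyme–compound preincubation.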

[10] = biological target: Phospholipid hydroperoxide glutathione peroxidase GPX4 (Homo sapiens) (UniProt P36969); experiment: Primary qHTS Assay for Inhibitors of Recombinant Selenoprotein Glutathione Peroxidase 4 (GPX4) (AID 1845192; active means well fitted curve in the direction sought with a large enough effect; an effect the other way counts as inactive or inconclusive; further: nearly all actives have a fitted effect of over 65% in size)
Phospholipid hydroperoxide glutathione peroxidase GPX4 (Homo sapiens), sequence (P36969 whole entry, looked up): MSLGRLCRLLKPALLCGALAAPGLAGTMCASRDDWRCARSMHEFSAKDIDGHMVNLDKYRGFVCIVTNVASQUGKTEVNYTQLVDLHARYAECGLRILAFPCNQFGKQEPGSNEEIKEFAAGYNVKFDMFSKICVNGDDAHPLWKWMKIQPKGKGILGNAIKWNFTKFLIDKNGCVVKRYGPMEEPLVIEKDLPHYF
Summary of the method: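 Steps: GPX4 plus compound, 30 min RT; add GR/GSH/NADPH master mix; start with cumene hydroperoxide; read 340/450 nm fluorescence at 0 and 15 min. Finals were 200 nM GPX4, 1 mM GSH, 0.5 mM CHP, 0.5 mM NADPH, 100 nM GR.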

[11] = biological target: ATP-dependent 6-phosphofructokinase (Trypanosoma brucei brucei) (UniProt O15648); experiment: qHTS Assay to Find Inhibitors of T. brucei phosphofructokinase: hit validation (AID 492961; active means well fitted curve in the direction sought with a large enough effect; an effect the other way counts as inactive or inconclusive;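 further: luminescence reports ADP formed as PFK phosphorylates fructose-6-phosphate with ATP; on the % scale 0 is the no-effect control and ±100 the full control effect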)
ATP-dependent 6-phosphofructokinase (Trypanosoma brucei brucei), sequence (O15648 whole entry, looked up): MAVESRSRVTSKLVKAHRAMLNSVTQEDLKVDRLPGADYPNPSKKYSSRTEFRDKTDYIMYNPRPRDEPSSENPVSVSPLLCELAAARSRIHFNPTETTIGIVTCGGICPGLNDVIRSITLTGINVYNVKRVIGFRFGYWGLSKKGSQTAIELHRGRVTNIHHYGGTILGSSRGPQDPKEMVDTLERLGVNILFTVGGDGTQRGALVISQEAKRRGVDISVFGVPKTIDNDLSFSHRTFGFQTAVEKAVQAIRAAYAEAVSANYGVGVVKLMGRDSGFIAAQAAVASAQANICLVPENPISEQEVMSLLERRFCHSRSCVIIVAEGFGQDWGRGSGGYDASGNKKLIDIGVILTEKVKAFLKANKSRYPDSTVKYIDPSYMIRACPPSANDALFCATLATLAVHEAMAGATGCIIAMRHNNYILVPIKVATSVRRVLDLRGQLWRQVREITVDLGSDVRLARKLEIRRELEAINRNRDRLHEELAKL
Summary of the method: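 Inhibition of parasite PFK is measured as reduced ADP formation, quantified via luciferase after ATP depletion. Assay used 0.1 mM ATP, 0.5 mM F6P, 1.25 nM enzyme, 45 min incubation.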

[12] = biological target: Nuclear receptor subfamily 1 group I member 3 (Homo sapiens) (UniProt Q14994); experiment: Primary qHTS for antagonist of constitutive androstane receptor (CAR) against the NCATS DSHEA and TCM libraries (AID 1794836; active means well fitted curve in the direction sought with a large enough effect; an effect the other way counts as inactive or inconclusive;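 further: HepG2 cells stably expressing hCAR with CYP2B6 luciferase reporter stimulated by CITCO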)
Nuclear receptor subfamily 1 group I member 3 (Homo sapiens), sequence (Q14994 whole entry, looked up): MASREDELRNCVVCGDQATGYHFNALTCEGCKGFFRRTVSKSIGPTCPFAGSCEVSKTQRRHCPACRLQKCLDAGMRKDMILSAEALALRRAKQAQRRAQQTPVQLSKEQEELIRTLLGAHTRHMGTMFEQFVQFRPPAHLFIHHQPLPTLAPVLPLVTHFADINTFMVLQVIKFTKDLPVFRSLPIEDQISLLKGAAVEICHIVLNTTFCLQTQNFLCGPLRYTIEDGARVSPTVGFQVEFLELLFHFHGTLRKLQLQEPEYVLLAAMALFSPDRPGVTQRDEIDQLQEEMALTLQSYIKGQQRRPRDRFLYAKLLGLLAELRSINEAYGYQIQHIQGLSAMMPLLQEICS
Summary of the method: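 HepG2-CYP2B6-hCAR cells, attached 5 h, given compounds plus CITCO agonist […], incubated 24 h at 37 C. Luciferase luminescence read, multiplexed with CellTiter-Fluor viability (Ex/Em 405/540 nm).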

[13] = biological target: Alpha-galactosidase (Coffea arabica) (UniProt Q42656); experiment: Counterscreen for Glucocerebrosidase Inhibitors: qHTS Assay for Coffee Bean alpha-Galactosidase at pH 4.5 (AID 957; active means well fitted curve in the direction sought with a large enough effect; an effect the other way counts as inactive or inconclusive;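 further: plate controls were enzyme alone for no effect and no enzyme for full effect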)
Alpha-galactosidase (Coffea arabica), sequence (Q42656 whole entry, looked up): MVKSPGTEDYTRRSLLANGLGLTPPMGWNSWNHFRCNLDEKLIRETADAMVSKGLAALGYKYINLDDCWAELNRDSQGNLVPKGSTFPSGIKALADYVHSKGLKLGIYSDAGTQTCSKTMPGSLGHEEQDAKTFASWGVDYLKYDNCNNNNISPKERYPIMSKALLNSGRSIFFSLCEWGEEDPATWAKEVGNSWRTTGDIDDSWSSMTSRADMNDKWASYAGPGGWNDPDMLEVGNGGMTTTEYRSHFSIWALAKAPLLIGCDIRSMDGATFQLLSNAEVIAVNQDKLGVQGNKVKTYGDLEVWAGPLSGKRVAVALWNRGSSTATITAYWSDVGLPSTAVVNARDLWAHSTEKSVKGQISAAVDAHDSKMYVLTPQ
Summary of the method: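 Fluorogenic read-out: 4-methylumbelliferone at Ex 365/Em 440 nm after NaOH/glycine stop (pH 10). Enzyme 2 nM, 4-MU-alpha-galactoside 80 uM, citrate buffer pH 4.5, 20 min RT; normalized to no-enzyme and enzyme controls.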

[14] = Validation screen for inhibitors of Lassa infection (AID 463096); further: on the % scale 0 is the no-effect control and ±100 the full control effect

CC1=CCC(C(C)(C)O)CC1 (stereo unspecified)
inactive: Potency [1] | Potency [2] | Potency [3] | Potency [4] | Potency [5] | Potency [6]

Cc1ncc(COP(=O)(O)O)c(C)c1O
inactive: Potency [1] | Potency [2] | Potency [3] | Potency [4] | Potency [5] | Potency [6]
-31.2%: activity change, negative = inhibition [7]

CC1=C(/C=C/C(C)=C/C=C/C(C)=C/CO)C(C)(C)CCC1
inactive: outcome [8] | Potency [1] | Potency [2] | Potency [3] | Potency [4] | Potency [5] | Potency [6]
-23.2%: activity change, negative = inhibition [7]

CC1(C)S[C@@H]2[C@H](N)C(=O)N2[C@@H]1C(=O)O
inactive: outcome [1] inactive [at 5.34 µM] | outcome [2] inactive [at 5.34 µM] | outcome [3] inactive [at 5.34 µM] | outcome [4] inactive [at 5.34 µM] | outcome [5] inactive [at 5.25 µM] | outcome [7] inactive [at 5.25 µM] | activity, negative = inhibition [9] 1.27% [at 4.49 µM] | outcome [10] inactive [at 4.52 µM]

Cc1ccc(S(=O)(=O)O)cc1C
inactive: outcome [8] | Potency [1] | Potency [2] | Potency [3] | Potency [4] | Potency [5]
-10.6%: activity change, negative = inhibition [7]

COC(=O)c1ccccc1O
3.44%: activity change, negative = inhibition [7]
inactive: outcome [8] | Potency [1] | Potency [2] | Potency [3] | Potency [4] | Potency [5]

O=C(O)c1ccccc1C(c1ccc(O)cc1)c1ccc(O)cc1
inactive: outcome [8] | Potency [1] | Potency [2] | Potency [3] | Potency [4] | Potency [5]
-24.4%: activity change, negative = inhibition [7]

Fc1cccc(Br)c1NC1=NCCN1
inactive: Potency [1] | Potency [2] | Potency [3] | Potency [4] | Potency [5] | Potency [9] | Potency [10]

NC(=O)CCC1NC(=O)C(Cc2ccccc2)NC(=O)C(Cc2ccc(O)cc2)NC(=O)CCSSCC(C(=O)N2CCCC2C(=O)NC(CCCN=C(N)N)C(=O)NCC(N)=O)NC(=O)C(CC(N)=O)NC1=O (stereo unspecified)
-25.4% [at 27.1 µM]: activity change, negative = inhibition [7]
inactive: Potency [11] | Potency [1] | Potency [2] | Potency [3] | Potency [4] | Potency [5]

C[N+]1([O-])[C@H]2CC(OC(=O)C(CO)c3ccccc3)C[C@H]1[C@H]1O[C@H]12 (stereo partly specified)
inactive: Potency [1] | Potency [2] | Potency [3] | Potency [4] | Potency [5] | Potency [9] | Potency [10]

CO/N=C(\C(=O)N[C@@H]1C(=O)N2C(C(=O)O)=C(CSc3cnns3)CS[C@H]12)c1csc(N)n1
-7.92%: activity change, negative = inhibition [7]
inactive: Potency [1] | Potency [2] | Potency [3] | Potency [4]

CC(C)=CCC/C(C)=C/CC/C(C)=C/CC/C(C)=C/CC1=C(C)C(=O)c2ccccc2C1=O
inactive: Potency [1] | Potency [2] | Potency [3] | Potency [4] | Potency [5] | Potency [12] | Potency [6]

C[C@@](Cc1ccc(O)c(O)c1)(NN)C(=O)O
inactive: outcome [13] | Potency [14] | Potency [1] | Potency [2] | Potency [3] | Potency [4] | Potency [5] | Potency [7]

CC(=O)OC1CC2CCC1(C)C2(C)C (stereo unspecified)
inactive: Potency [1] | Potency [2] | Potency [3] | Potency [4] | Potency [5] | Potency [6]

CC1(C)C2CCC1(C)C(O)C2 (stereo unspecified)
inactive: Potency [1] | Potency [2] | Potency [3] | Potency [4] | Potency [5] | Potency [6]

COc1ccc(C(=O)Nc2ccccc2CCC2CCCCN2C)cc1 (stereo unspecified)
-20%: activity change, negative = inhibition [7]
inactive: Potency [1] | Potency [2] | Potency [3] | Potency [4]

N[C@H](Cc1ccccc1)C(=O)O
-27.4% [at 27.1 µM]: activity change, negative = inhibition [7]
inactive: Potency [1] | Potency [2] | Potency [3] | Potency [4]

C[C@H]1C[C@@H]2[C@H]([C@@H](O)C[C@@]3(C)[C@H]2CC[C@]3(O)C(=O)COC(=O)CCC(=O)O)[C@@]2(C)C=CC(=O)C=C12
-18.6%: activity change, negative = inhibition [7]
inactive: Potency [1] | Potency [2] | Potency [3] | Potency [4]

NCc1ccccc1CC(=O)N[C@@H]1C(=O)N2C(C(=O)O)=C(CSc3nnnn3CC(=O)O)CS[C@H]12
inactive: Potency [1] | Potency [2] | Potency [3] | Potency [4]
-25.4%: activity change, negative = inhibition [7]

CC1(COc2ccc(N3CCC(Oc4ccc(OC(F)(F)F)cc4)CC3)cc2)Cn2cc([N+](=O)[O-])nc2O1 (stereo unspecified)
inactive: Potency [1] | Potency [2] | Potency [4]

O=C(OCc1ccccc1)c1cccnc1
inactive: Potency [1] | Potency [2] | Potency [3] | Potency [5]
1.27%: activity change, negative = inhibition [7]

CN[C@H]1C(=O)N[C@@H]2Cc3ccc(cc3)Oc3cc4cc(c3O[C@@H]3O[C@H](C(=O)O)[C@@H](O)[C@H](O)[C@H]3NC(=O)CCCCCCCCC(C)C)Oc3ccc(cc3Cl)[C@@H](O)[C@@H]3NC(=O)[C@H](NC(=O)[C@@H]4NC(=O)[C@@H](NC2=O)c2cc(cc(O)c2Cl)Oc2cc1ccc2O)c1ccc(O)c(c1)-c1c(O[C@H]2O[C@H](CO)[C@@H](O)[C@H](O)[C@@H]2O)cc(O)cc1[C@@H](C(=O)NCCCN(C)C)NC3=O
inactive: Potency [1] | Potency [2] | Potency [3] | Potency [4]
0.0393% [at 27.1 µM]: activity change, negative = inhibition [7]
